Data on 11 compounds can be found in PubChem BioAssay (EPA / NIEHS).

“And” between values parts separate entries of the source, which are not always exact repeats. Equal values may be shown once. Inconclusive results are not listed. More than one record can exist for a structure, and the calls need not agree. The source made the active and inactive calls. How the source made its calls: active means hit-call score of the fitted dose curve at least 0.9, where 1 is the maximum; inconclusive means response in the unintended direction; inactive means score below 0.9.

One test concerns NCBI gene 100848466. Description: NVS_NR_bPR: NovaScreen (NVS) Nuclear Receptor Binding Assay for bovine Progextron Receptor (PR) (AID 2283343).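 On AC50: actives lower bound radioligand signal below DMSO meaning displacement of the label.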 The method, boiled down:
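Competitive radioligand binding with membranes from bovine uterus, scintillation read-out at 18 h post-dose. Compounds first tested in duplicate at 25 uM, then actives in concentration series; loss-of-signal relative to DMSO.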

Test [1] deals with Bile acid receptor (Homo sapiens) (UniProt Q96RI1). Description: NVS_NR_hFXR_Agonist: NovaScreen (NVS) Nuclear Receptor Binding Assay for human Farnesoid X Receptor Agonism (FXR) (AID 2283347). Summed up:
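Agonist-mode FXR assay read by time-resolved FRET 1 h after compound addition, using isolated human receptor protein without cells. Duplicate 25 uM single-point primary screen, concentration series for confirmed actives; DMSO as baseline.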

Test [2] has as its target Estrogen receptor (Homo sapiens) (UniProt P03372). As to the kind of experiment: NVS_NR_hER: NovaScreen (NVS) Nuclear Receptor Binding Assay for human Estrogen Receptor (ER) (AID 2283348). Summed up: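 Cell-free MCF7-derived ER preparation, specific radioligand displaced by test compound, read by scintillation counting 18 h post-dosing. Duplicate single-point 25 uM screen, then concentration-response confirmation; DMSO baseline.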

Test [3] has the same target. As to the kind of experiment: OT_ER_ERaERa_1440: Odyssey Thera (OT) 24-hour HEK293T Protein-Complementation Assay for Estrogen Receptor-alpha/-alpha Homodimer (AID 2283349).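 Further: hits raise fluorescence above DMSO for agonists and antagonists alike.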 Summed up:
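HEK293T, stable ERα LBD (aa 310-547) homodimer PCA; 24 h compound exposure; mean fluorescence intensity (nuclear for agonists, nuclear plus cytoplasmic for antagonists) vs vehicle; positive fitting direction, DMSO baseline.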

Test [4] has the same target. Description: OT_ER_ERaERa_0480: Odyssey Thera (OT) 8-hour HEK293T Protein-Complementation Assay for Estrogen Receptor-alpha/-alpha Homodimer (AID 2283351).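 Further: rise in fluorescence from reassembled reporter fragments on ERα LBD homodimer in nucleus or whole cell.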 Summed up: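 HEK293T cells stably expressing a PCA pair of ER alpha LBD (residues 310-547) were dosed for 8 hours. The gain in fluorescence intensity, nuclear for agonists and whole-cell for antagonists, was measured by laser scanning cytometry against DMSO vehicle.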

Test [5] has as its target T1, Estrogen receptor (Homo sapiens) + Estrogen receptor beta (Homo sapiens) (UniProt P03372+Q92731). As to the kind of experiment: OT_ER_ERaERb_0480: Odyssey Thera (OT) 8-hour HEK293T Protein-Complementation Assay for Estrogen Receptor-alpha/-beta Heterodimer (AID 2283352). Summed up:
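Fluorescence increase from reconstituted reporter fragments, quantified by laser scanning cytometer, reflects ER-alpha/ER-beta heterodimer formation in human HEK293T cells. Exposure 8 h; positive-direction fitting against DMSO vehicle.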

The target in test [6] is T1, Estrogen receptor (Homo sapiens) + Estrogen receptor beta (Homo sapiens). Description: OT_ER_ERaERb_1440: Odyssey Thera (OT) 24-hour HEK293T Protein-Complementation Assay for Estrogen Receptor-alpha/-beta Homodimer (AID 2283356).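 Further: heteromer of ER alpha and ER beta binding domains; hits raise reporter fluorescence and both agonists and antagonists give an increase.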 Summed up:
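Fragment complementation between ER alpha (310-547) and ER beta (263-489) ligand-binding domains in HEK293T cells; signal read 24 h post-dosing by laser scanning cytometer. Gain of fluorescence relative to DMSO fitted.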

Test [7] deals with Estrogen receptor beta (Homo sapiens) (UniProt Q92731). As to the kind of experiment: OT_ER_ERbERb_0480: Odyssey Thera (OT) 8-hour HEK293T Protein-Complementation Assay for Estrogen Receptor-beta/-beta Homodimer (AID 2283357).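 Further: active means signal gain over DMSO baseline.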 Summed up: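 ER-beta LBD homodimer PCA stably expressed in HEK293T; 8 h compound exposure, then formaldehyde fixation and Draq5 staining. Gain in nuclear/cytoplasmic fluorescence intensity versus DMSO vehicle, read on laser scanning cytometer.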

In test [8] the target is Retinoic acid receptor alpha (Homo sapiens) (UniProt P10276). Description: NVS_NR_hRAR_Antagonist: NovaScreen (NVS) Nuclear Receptor Binding Assay for human Retinoic Acid Alpha Receptor Antagonism (RAR) (AID 2283358). The method, boiled down:
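RARalpha antagonism was read by TR-FRET as loss of binding signal versus DMSO, 2 h after chemical addition, in a biochemical format. Single-concentration duplicates (25 uM) were run first, and actives were retested in concentration series.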

The target of test [9] is human Constitutive Androstane Receptor (CAR), NR1I3 (gene 9970) (UniProt Q14994). As to the kind of experiment: NVS_NR_hCAR_Antagonist: NovaScreen (NVS) Nuclear Receptor Binding Assay for human Constitutive Androstane Receptor Antagonism (CAR) (AID 2283344). The method, boiled down: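 Single 25 uM duplicate primary screen, with concentration-series follow-up on actives. Cell-free binding format run in antagonist mode, TR-FRET signal taken 1 h post-dose; activity is signal loss relative to DMSO.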

The target of test [10] is bovine Estrogen Receptor (ER), ESR1 (gene 407238) (UniProt P49884). Description: NVS_NR_bER: NovaScreen (NVS) Nuclear Receptor Binding Assay for bovine Estrogen Receptor (ER) (AID 2283345).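 Further: actives lower the bound radioligand count which means they displace the ER ligand.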 The method, boiled down: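 Displacement of a radioligand from estrogen receptor in bovine uterine membrane preparations; scintillation signal taken at 18 hours, DMSO as baseline. Single-concentration duplicates (25 uM) preceded concentration-response follow-up of actives.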

Test [11] relates to guinea pig Histamine Receptor (H2), gene 100729734. As to the kind of experiment: NVS_GPCR_gH2: NovaScreen (NVS) G Protein-Coupled Receptor Assay for guinea pig Histamine Receptor (H2) (AID 2283342). Summed up:
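Guinea pig striatal membrane preparation with specific radioligand; bound counts measured by filtration and scintillation 1 h post-dosing, DMSO as baseline. Chemicals passing a 25 uM duplicate screen were titrated to a 50 uM maximum.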

Test [12] has as its target chimpanzee Androgen Receptor (AR), AR (gene 747460) (UniProt O97775). Description: NVS_NR_cAR: NovaScreen (NVS) Nuclear Receptor Binding Assay for chimpanzee Androgen Receptor (AR) (AID 2283346).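 Further: radioligand displacement from AR measured by scintillation counting in a cell-free assay; a loss of bound radioligand signal versus DMSO counts as binding.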 Summed up: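 Cell-free competition binding with insect-cell (Sf9/Sf21) extracted chimpanzee AR; scintillation signal from lysate at 72 h. Screened in duplicate at 25 uM, then concentration-response for actives; fitting relative to DMSO.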

In test [13] the target is Bile acid receptor (Homo sapiens) (UniProt Q96RI1). Description: NVS_NR_hFXR_Antagonist: NovaScreen (NVS) Nuclear Receptor Binding Assay for human Farnesoid X Receptor Antagonism (FXR) (AID 2283350). Summed up: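 Antagonist-format time-resolved FRET binding assay with extracted human receptor protein, read 1 hour after compound addition. Compounds first screened at 25 uM in duplicate, then actives tested in concentration series, with loss of signal relative to DMSO.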

The target of test [14] is Androgen Receptor/SRC-1 Co-activator, AR (gene 367) (UniProt P10275). Description: OT_AR_ARSRC1_0480: Odyssey Thera (OT) 8-hour HEK293T Protein-Complementation Assay for Androgen Receptor/SRC-1 Co-activator (AID 2283354).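 Further: hits raise the complementation signal above DMSO so AC50 marks enhancers.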 The method, boiled down: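 Reconstituted split-Venus YFP signal from AR–SRC-1 interaction, read by imaging 8 h post-dose in stable HEK293T lines. The 488 nm nucleus-to-cytoplasm ratio (≥400 cells/image) was fitted upward against DMSO.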

The target of test [15] is human Peroxisome Proliferator-activated Receptor alpha (PPARa), PPARA (gene 5465) (UniProt Q07869). Description: NVS_NR_hPPARa: NovaScreen (NVS) Nuclear Receptor Binding Assay for human Peroxisome Proliferator-activated Receptor alpha (PPARa) (AID 2283359).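 Further: activity means loss of TR-FRET signal versus DMSO baseline.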 Summed up:
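Loss of TR-FRET binding signal relative to DMSO was measured 1 h after chemical addition to extracted receptor protein. Chemicals were first tested in duplicate at 25 uM, and actives were followed up in concentration series.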

The target in test [16] is rat Glycine Receptor, Strychnine-sensitive (GlyRStrySens), Glra1 (gene 25674) (UniProt P07727). As to the kind of experiment: NVS_LGIC_rGlyRStrySens: NovaScreen (NVS) Ligand-Gated Ion Channel Assay for rat Glycine Receptor, Strychnine-sensitive (GlyRStrySens) (AID 2283341). Summed up:
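Radioligand displacement on rat spinal cord membranes, 1 hr, filter scintillation read-out. Single-concentration duplicate screen at 25 uM; chemicals meeting threshold (e.g., 30% inhibition) rerun in concentration-response up to 50 uM. Loss of binding fitted versus DMSO.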

T1 sequence (P03372 whole entry, looked up, the tested form may be a part): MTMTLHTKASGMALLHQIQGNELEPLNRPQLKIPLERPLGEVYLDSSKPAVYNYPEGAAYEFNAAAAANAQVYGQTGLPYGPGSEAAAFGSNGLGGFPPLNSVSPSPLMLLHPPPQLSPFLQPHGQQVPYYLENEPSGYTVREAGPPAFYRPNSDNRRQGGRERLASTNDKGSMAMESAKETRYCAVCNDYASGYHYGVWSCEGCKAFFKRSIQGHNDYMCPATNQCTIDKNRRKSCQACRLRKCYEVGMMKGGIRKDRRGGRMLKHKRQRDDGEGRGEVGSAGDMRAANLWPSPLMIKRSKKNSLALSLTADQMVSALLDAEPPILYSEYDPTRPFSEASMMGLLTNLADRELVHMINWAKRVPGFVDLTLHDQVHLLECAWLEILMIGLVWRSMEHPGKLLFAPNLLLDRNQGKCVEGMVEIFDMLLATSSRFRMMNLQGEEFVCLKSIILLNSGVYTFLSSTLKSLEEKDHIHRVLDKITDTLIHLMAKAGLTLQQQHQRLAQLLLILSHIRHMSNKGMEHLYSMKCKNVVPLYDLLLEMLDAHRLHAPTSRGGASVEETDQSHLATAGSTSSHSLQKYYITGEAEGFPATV
T1 sequence (Q92731 whole entry, looked up, the tested form may be a part): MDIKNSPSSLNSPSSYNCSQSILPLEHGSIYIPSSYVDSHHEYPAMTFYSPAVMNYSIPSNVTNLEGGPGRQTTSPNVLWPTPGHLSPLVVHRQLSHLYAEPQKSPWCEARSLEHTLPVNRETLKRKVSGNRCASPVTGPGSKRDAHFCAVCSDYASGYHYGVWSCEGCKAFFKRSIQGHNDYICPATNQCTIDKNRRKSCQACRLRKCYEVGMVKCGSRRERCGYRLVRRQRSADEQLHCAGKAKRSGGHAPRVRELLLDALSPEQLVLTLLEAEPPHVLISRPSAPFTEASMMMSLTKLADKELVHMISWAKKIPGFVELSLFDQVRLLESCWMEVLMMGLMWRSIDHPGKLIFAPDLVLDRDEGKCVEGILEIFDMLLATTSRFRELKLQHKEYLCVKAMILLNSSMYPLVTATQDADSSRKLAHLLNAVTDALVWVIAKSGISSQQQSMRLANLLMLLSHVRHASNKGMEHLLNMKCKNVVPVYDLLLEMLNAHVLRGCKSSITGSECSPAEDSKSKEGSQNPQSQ
Sequence of Estrogen receptor (Homo sapiens) (P03372 whole entry, looked up): as the sequence (P03372 whole entry, looked up, the tested form may be a part) above
Sequence of Retinoic acid receptor alpha (Homo sapiens) (P10276 whole entry, looked up): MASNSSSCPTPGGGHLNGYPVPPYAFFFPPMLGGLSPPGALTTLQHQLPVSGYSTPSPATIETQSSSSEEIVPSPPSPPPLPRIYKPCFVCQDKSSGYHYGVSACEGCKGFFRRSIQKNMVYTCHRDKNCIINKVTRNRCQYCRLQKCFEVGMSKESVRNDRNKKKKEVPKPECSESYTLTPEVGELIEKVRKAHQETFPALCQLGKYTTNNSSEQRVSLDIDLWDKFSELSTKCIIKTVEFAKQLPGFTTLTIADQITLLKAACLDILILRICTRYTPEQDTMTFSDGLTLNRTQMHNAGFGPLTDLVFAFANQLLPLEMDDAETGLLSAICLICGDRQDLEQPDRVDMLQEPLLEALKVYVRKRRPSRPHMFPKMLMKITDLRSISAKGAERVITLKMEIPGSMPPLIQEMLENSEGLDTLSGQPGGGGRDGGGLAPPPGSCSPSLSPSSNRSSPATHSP
Sequence of Estrogen receptor beta (Homo sapiens) (Q92731 whole entry, looked up, the tested form may be a part): as the sequence (Q92731 whole entry, looked up, the tested form may be a part) above
Sequence of chimpanzee Androgen Receptor (AR), AR (gene 747460) (O97775 whole entry, looked up): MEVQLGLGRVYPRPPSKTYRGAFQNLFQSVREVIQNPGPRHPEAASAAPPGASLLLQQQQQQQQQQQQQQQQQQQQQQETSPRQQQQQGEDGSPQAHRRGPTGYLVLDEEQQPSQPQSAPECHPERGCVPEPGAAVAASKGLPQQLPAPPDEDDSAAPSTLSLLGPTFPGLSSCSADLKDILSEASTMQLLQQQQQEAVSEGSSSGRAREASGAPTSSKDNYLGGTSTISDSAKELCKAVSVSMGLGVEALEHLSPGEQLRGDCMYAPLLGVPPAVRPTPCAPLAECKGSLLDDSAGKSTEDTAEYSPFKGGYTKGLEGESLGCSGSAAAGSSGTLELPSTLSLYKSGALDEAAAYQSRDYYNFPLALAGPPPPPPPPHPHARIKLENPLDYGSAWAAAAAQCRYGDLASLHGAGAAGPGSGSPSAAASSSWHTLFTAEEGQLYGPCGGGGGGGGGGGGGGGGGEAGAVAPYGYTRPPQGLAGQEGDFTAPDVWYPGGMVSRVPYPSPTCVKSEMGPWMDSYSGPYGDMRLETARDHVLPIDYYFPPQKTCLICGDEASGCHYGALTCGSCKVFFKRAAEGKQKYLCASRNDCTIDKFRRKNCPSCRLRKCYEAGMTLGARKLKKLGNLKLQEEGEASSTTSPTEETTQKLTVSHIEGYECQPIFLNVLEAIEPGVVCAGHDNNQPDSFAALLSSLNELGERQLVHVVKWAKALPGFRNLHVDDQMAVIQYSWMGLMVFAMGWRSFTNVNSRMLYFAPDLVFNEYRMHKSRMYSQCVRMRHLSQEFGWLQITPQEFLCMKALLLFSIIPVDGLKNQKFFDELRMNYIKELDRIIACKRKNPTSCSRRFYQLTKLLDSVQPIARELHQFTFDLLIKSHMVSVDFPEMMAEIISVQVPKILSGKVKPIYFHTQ
Sequence of Androgen Receptor/SRC-1 Co-activator, AR (gene 367) (P10275 whole entry, looked up): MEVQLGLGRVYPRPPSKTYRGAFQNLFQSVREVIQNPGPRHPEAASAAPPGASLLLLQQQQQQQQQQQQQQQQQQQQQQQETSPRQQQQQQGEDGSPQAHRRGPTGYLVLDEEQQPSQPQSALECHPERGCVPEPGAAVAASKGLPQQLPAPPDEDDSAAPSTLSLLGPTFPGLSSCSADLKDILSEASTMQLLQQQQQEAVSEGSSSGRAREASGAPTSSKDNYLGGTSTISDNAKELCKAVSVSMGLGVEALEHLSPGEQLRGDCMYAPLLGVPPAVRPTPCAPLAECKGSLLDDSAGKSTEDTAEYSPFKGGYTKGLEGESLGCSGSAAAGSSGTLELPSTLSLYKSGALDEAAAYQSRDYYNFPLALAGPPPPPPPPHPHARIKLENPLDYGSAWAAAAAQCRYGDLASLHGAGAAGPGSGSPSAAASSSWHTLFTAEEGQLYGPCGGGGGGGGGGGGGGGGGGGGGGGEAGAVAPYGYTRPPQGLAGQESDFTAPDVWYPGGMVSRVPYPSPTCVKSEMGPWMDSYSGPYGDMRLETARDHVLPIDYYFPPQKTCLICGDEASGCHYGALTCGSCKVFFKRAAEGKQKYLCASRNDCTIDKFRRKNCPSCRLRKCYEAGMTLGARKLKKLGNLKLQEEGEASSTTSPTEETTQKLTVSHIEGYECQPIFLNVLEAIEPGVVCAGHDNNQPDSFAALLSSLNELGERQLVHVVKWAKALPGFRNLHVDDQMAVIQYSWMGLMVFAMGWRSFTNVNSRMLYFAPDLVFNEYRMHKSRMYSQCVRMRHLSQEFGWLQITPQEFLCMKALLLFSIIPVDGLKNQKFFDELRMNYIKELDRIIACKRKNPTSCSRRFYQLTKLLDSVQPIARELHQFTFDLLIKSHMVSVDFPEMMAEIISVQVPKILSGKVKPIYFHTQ
Sequence of Bile acid receptor (Homo sapiens) (Q96RI1 whole entry, looked up): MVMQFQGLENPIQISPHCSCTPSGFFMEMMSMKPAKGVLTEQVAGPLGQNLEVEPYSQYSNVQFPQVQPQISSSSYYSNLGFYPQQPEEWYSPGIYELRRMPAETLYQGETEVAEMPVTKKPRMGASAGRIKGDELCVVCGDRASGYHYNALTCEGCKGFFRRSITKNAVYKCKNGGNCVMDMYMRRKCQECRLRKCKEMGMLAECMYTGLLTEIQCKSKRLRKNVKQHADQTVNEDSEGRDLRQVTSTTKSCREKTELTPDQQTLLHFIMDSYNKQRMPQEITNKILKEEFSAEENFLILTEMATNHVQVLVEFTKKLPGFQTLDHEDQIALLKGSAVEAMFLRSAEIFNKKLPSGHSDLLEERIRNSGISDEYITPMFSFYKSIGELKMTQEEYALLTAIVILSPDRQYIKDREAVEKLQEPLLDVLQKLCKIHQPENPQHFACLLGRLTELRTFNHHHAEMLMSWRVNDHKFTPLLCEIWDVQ
Sequence of human Constitutive Androstane Receptor (CAR), NR1I3 (gene 9970) (Q14994 whole entry, looked up): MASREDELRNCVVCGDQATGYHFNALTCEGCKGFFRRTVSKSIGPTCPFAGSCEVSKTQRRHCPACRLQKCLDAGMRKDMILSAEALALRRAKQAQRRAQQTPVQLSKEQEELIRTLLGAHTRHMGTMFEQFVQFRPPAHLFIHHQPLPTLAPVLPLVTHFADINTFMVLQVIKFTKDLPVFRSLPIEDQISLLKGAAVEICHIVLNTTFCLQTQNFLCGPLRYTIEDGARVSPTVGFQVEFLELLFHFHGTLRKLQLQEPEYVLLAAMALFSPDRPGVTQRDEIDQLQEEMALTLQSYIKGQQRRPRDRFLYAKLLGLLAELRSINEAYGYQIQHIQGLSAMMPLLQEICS
Sequence of rat Glycine Receptor, Strychnine-sensitive (GlyRStrySens), Glra1 (gene 25674) (P07727 whole entry, looked up): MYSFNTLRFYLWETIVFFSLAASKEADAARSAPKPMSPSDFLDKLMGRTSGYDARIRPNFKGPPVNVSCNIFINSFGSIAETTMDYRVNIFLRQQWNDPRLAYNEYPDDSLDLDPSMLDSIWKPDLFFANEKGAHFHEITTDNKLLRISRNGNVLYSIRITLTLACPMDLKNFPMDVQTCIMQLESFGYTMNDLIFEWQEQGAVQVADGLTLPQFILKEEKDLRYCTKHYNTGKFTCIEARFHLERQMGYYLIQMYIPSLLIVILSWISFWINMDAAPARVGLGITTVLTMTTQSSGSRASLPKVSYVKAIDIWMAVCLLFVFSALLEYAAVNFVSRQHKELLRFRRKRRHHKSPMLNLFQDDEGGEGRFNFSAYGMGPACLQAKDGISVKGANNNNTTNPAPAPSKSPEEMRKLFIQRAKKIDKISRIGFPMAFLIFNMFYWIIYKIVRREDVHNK

In the case of `COP(=S)(OC)Oc1nc(Cl)c(Cl)cc1Cl`, the AC50 in the test on NCBI gene 100848466 was 17.3 µM (active). Also, the result in [1], in test [2], in test [3], in [4], in test [5] and in test [6] was inactive. Further, the compound was classed as inactive in test [7] and in [8].
`CCCCC(CC)COC(=O)c1ccccc1C(=O)OCC(CC)CCCC` (stereo not given): the call (in the test on NCBI gene 100848466; in test [9]; in [10]; in test [2]; in test [4]; in [7]) was inactive. Further, the AC50 in test [3] is 66 µM (active); in test [5], 66.9 µM (active); in test [6], 50 µM (active).
On to `N#CC(CCc1ccc(Cl)cc1)(Cn1cncn1)c1ccccc1` (stereo not given), for which the compound was classed as inactive in [11], in test [3], in test [4], in test [6] and in [7].
Regarding `CON(C)C(=O)Nc1ccc(Cl)c(Cl)c1`, the compound was called inactive (in the test on NCBI gene 100848466; in [9]; in test [2]; in [3]; in test [4]). Besides, in test [12], the AC50 was 15.3 µM (active).
Take `C#CCOS(=O)OC1CCCCC1Oc1ccc(C(C)(C)C)cc1` (stereo not given): the compound was called inactive (in the test on NCBI gene 100848466; in test [9]; in test [3]; in test [13]; in test [4]; in test [5]). Moreover, the result in test [6] and in test [7] was inactive.
For `CN(C)C(=S)SSC(=S)N(C)C`, the outcome in [11], in test [3], in test [4], in test [14], in test [6] and in [7] was inactive. Further, the AC50 in [13] was 8.97 µM (active).
Take `COC(=O)c1ccccc1C(=O)OC`: the compound was called inactive (in [11]; with NCBI gene 100848466; in [9]; in test [1]; in test [3]; in test [13]). In addition, the compound was called inactive in [4], in test [5], in test [6], in [7] and in [8].
For `Oc1ccccc1-c1ccccc1`, the AC50 was 31.3 µM (active) in the test on NCBI gene 100848466; 11.2 µM (active) and 25.5 µM (active) in test [12]; 66 µM (active) in test [5]; 35.7 µM (active) in test [6]; 57.5 µM (active) in [7]. Moreover, the call in [3], in test [4], in test [5], in test [6], in [7] and in test [15] was inactive.
`CC(Oc1ccc(Cl)cc1Cl)C(=O)O` (stereo not given): the result in [16], in test [2], in test [3], in test [4] and in [8] was inactive.
`CCOC(=O)CC(SP(=S)(OC)OC)C(=O)OCC` (stereo not given): the compound was classed as inactive (with NCBI gene 100848466; in [2]; in [3]; in test [4]; in [14]). Moreover, the AC50 in test [9] is 18.6 µM (active).
On to `CCCC1COC(Cn2cncn2)(c2ccc(Cl)cc2Cl)O1` (stereo not given), for which the compound was classed as inactive in test [11], in test [3], in test [4], in test [14] and in [8]. The AC50 is 17.9 µM (active) in the test with NCBI gene 100848466; 11.8 µM (active) and 25 µM (active) in test [9]; 9.99 µM (active) in test [12].
